{"source": "PubChem BioAssay (Tox21)", "note": "“And” between values parts separate entries of the source, which are not always exact repeats. Identical values can stand only once. Inconclusive results are not listed. Where a call stands in place of a potency, no number is given. More than one record can exist for a structure, and the calls need not agree. The source made the active and inactive calls. Calls follow the shape of the dose curve; as a rule, active = well fitted cell-killing curve with a large enough effect in the repeat runs; inconclusive = weak or mixed curves, or effect the other way; inactive = no such curve, though single readings can be large or run the other way. Potency is read from the fitted curve at half-maximal effect."}
{"experiment": "qHTS assay to identify small molecule agonists of the vitamin D receptor (VDR) signaling pathway - cell viability counter screen (AID 743224); also: nearly all actives have a fitted effect of over 50% in size", "conditions": "VDR-bla HEK293T viability, CellTiter-Glo luminescence, 16 h; series mostly up to 62.6 µM", "how_it_was_run": "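Cells: VDR-bla, 2,000/well, settled 4 h. Treatment: compounds in DMSO, 16 h, 37C/5% CO2. Readout: CellTiter-Glo luminescence after 30 min RT.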"}
{"molecule": "c1ccc(N=Nc2ccccc2)cc1", "Potency": "inactive"}
{"molecule": "O=P(O)(O)CCCl", "Potency": "inactive"}
{"molecule": "CCCCCCOC(=O)c1ccccc1C(=O)OCCCCCC", "Potency": "inactive"}
{"molecule": "CCCCCCCCCCCOC(=O)c1ccccc1C(=O)OCCCCCCCCCCC", "Potency": "inactive"}
{"molecule": "Nc1cccnc1", "Potency": "inactive"}
{"molecule": "CCN(CC)N=O", "Potency": "inactive"}
{"molecule": "C=CCc1ccc(OC)cc1", "Potency": "inactive"}
{"molecule": "Oc1ccc(-c2ccccc2)cc1", "Potency": "inactive"}
{"molecule": "COP(=S)(OC)Oc1ccc([N+](=O)[O-])cc1", "Potency": "inactive"}
{"molecule": "CCCCN(CCCC)N=O", "Potency": "inactive"}
{"molecule": "Brc1ccc(Oc2cc(Br)c(Br)cc2Br)c(Br)c1", "Potency": "inactive"}
{"molecule": "N[C@@H](Cc1ccc(N(CCCl)CCCl)cc1)C(=O)O", "Potency": "inactive"}
{"molecule": "CC1(C)C(C=C(Cl)Cl)C1C(=O)OC(C#N)c1cccc(Oc2ccccc2)c1", "note": "(configuration not stated)", "Potency": "inactive"}
{"molecule": "Nc1ccc(Cl)cc1N", "Potency": "inactive and 43.6 µM (active)"}
{"molecule": "NCc1cccnc1", "Potency": "inactive"}
{"molecule": "Oc1cc(Cl)c(Cl)cc1Cl", "Potency": "inactive"}
{"molecule": "CCOc1cc(C=O)ccc1O", "Potency": "inactive"}
{"molecule": "C#CCOS(=O)OC1CCCCC1Oc1ccc(C(C)(C)C)cc1", "note": "(configuration not stated)", "Potency": "6.92 µM (active)"}
{"molecule": "NNC(N)=S", "Potency": "32.1 µM (active)"}
{"molecule": "O=C(O)CC[N+](=O)[O-]", "Potency": "inactive"}
{"molecule": "Cc1ccc(OP(=O)(Oc2ccc(C)cc2)Oc2ccc(C)cc2)cc1", "Potency": "inactive"}
{"molecule": "CCC(C)c1cc([N+](=O)[O-])cc([N+](=O)[O-])c1O", "note": "(configuration not stated)", "Potency": "inactive"}
{"molecule": "CC(C)c1ccc(CO)cc1", "Potency": "inactive"}
{"molecule": "c1nc[nH]n1", "Potency": "inactive"}
{"molecule": "Cc1cc(Cl)ccc1OCCCC(=O)O", "Potency": "inactive"}
{"molecule": "CCCCCCCCOC(=O)c1ccccc1C(=O)OCCCCCCCC", "Potency": "inactive"}
{"molecule": "CN(C)c1ccc(C(=O)c2ccc(N(C)C)cc2)cc1", "Potency": "inactive"}
